# PubChem BioAssay AID1347075 (National Center for Advancing Translational Sciences (NCATS), 2019)
# In all, about 400,000 compounds went through this assay and about 5,500 (1.4%) were called active. Not shown: some 9% with an inconclusive outcome. Calls come from the whole dose curve; as a rule, active = well fitted cell-killing curve with a large enough effect; inconclusive = small, poorly fitted or top-dose-only effect, or effect the other way; inactive = flat fitted curve, though single readings scatter. Shown is part of a subset that was picked to be rich in actives. A call without a number means that no potency is given here.
# Assay: qHTS assay for MDR1-selective chemotherapeutics: Primary screen using the parental adenocarcinoma cell KB-3-1; note: nearly all actives have a fitted effect of over 60% in size
# Settings: KB-3-1 viability, CellTiter-Glo ATP luminescence, 72 h; series mostly up to 46.1 µM
# Outline: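 Here the drug-naive KB-3-1 line serves as comparator for MDR sub-line selectivity; cells received compound titrations, 72 h at 37 °C, then CellTiter-Glo readout.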
# Potency is the fitted concentration of half-maximal effect.
row,SMILES,Potency
1,COc1ccc(-c2cccc(NS(=O)(=O)c3cc(C)c(OC)c(C)c3C)c2)nn1,3.66 µM (active)
2,CC(=O)Nc1ccc(NC(=O)CCCc2nc(-c3ccc(C(C)(C)C)cc3)no2)cc1,inactive
3,Cc1oc2ncnc(N3CCCCC3)c2c1C(=O)N1CCN(c2cccc(Cl)c2)CC1,inactive
4,Cc1ccc(-c2nc3ccccn3c2Nc2c(C)cccc2C)o1,inactive
5,CCN(CC)CCNc1ncnc2c1cnn2-c1cc(Cl)ccc1C,inactive
6,Cc1ccc(CNC(=O)CCC(=O)N2Cc3ccccc3Oc3ncccc32)cc1,inactive
7,COc1cccc(NC(=O)C2CCN(c3cc(C)nc4c(-c5ccc(Cl)cc5)c(C)nn34)CC2)c1,inactive
8,O=C(Nc1ccc(-c2nc3cc(NC(=O)c4ccccc4Cl)ccc3o2)cc1)c1ccccc1Cl,inactive
9,COc1cccc(-c2cc3nc(NCCOc4ccccc4Cl)n(C)c(=O)c3s2)c1,inactive
10,C/C(=N/NC(=O)CC(=O)N/N=C(\C)c1ccc([N+](=O)[O-])cc1)c1ccc([N+](=O)[O-])cc1,inactive
11,Cn1c(-c2ccccc2)c[n+]2c1CCCCC2,inactive
12,CCC(=O)N1CCc2cc(Br)cc(S(=O)(=O)NCc3ccc(Cl)cc3)c21,inactive
13,COc1ccccc1N1CCN(c2ccc(=O)n(CC(=O)NCc3ccc(OC(C)C)cc3)n2)CC1,inactive
14,Cc1ccc(N2CCN(C(=S)Nc3cc(C)ccn3)CC2)cc1,inactive
15,Cc1ccc(CSc2oc(-c3cccs3)nc2S(=O)(=O)c2ccc(C)cc2)cc1,inactive
16,COc1cc(C=C(OC(C)=O)c2ccc3c(c2)OCO3)cc(OC)c1OC,inactive
17,COc1cc(CNCCN(C)C)ccc1OCc1c(F)cccc1Cl,inactive
18,COc1ccc(C2C(C(C)=O)=C(O)C(=O)N2CCc2c[nH]c3ccccc23)cc1 (stereo not given),inactive
19,O=C(NCCCO)C(=O)Nc1c2c(nn1-c1ccc(F)cc1)CSC2,inactive
20,CC1CN(S(=O)(=O)c2ccc(C(=O)Nc3sccc3C(N)=O)cc2)CC(C)O1 (stereo not given),inactive
21,Cc1ccc(Nc2c(-c3ccc(C)s3)nc3ccccn23)cc1,inactive
22,Nc1c(C(=O)NCc2ccccc2)nnn1Cc1cccc(Cl)c1,20.6 µM (active)
23,COc1ccc(Cn2c(=O)sc3ccccc32)cc1OC,14.6 µM (active)
24,CC12CCC(C(=O)N(NC(=O)c3ccccc3O)C1=O)C2(C)C (stereo not given),16.4 µM (active)
25,O=C(Nc1nnc(Cc2ccc(Cl)cc2)s1)c1ccncc1,inactive

row,SMILES,Potency
1,CC(=O)OC1=C(C(C)=O)N(Cc2ccccc2)S(=O)(=O)c2ccccc21,inactive
2,COc1ccc(-c2nc3ccccc3o2)cc1NC(=O)c1cc([N+](=O)[O-])ccc1N1CCOCC1,inactive
3,CCn1cc(C(=O)NCc2ccccc2)c(=O)c2cc(S(=O)(=O)N3CCCCC3)ccc21,inactive
4,O=C(c1ccc(Br)cc1)N(Cc1cccs1)c1ccc(F)cc1,inactive
5,Cc1ccc([N+](=O)[O-])cc1S(=O)(=O)N1CCCN(C)CC1,inactive
6,COc1cc(OC)cc(C(=O)NC(C(=O)N2CCC2)C(C)C)c1 (stereo not given),inactive
7,COc1ccc(S(=O)(=O)NCc2cccn2Cc2cccc(C)c2)cc1,inactive
8,Cc1cc(Cl)ccc1NC(=O)Cc1ccc(NC(=O)N2CCCCc3ccccc32)cc1,inactive
9,Cc1oc2ncn(CC(C)C)c(=O)c2c1C(=O)N1CCN(c2ccccc2F)CC1,inactive
10,CCc1nn(-c2cc(Oc3cccc4ccccc34)nc(-c3ccccc3)n2)c(N)c1C#N,5.8 µM (active)
11,CCC1CCCCN1C(=O)Cn1c(=O)n(CCCCCC(=O)NCc2ccccc2)c(=O)c2sccc21 (stereo not given),inactive
12,CCCN(CCC)C(=O)C(Cc1ccccc1)NS(=O)(=O)c1ccc2c(c1)c(=O)n(C)c(=O)n2C (stereo not given),inactive
13,Cc1cccc(CNS(=O)(=O)c2ccc(-c3cnc(C4CC4)o3)cc2)c1,inactive
14,CCc1nc(N2CCN(C(C)=O)CC2)c2c3c(sc2n1)CCCC3,inactive
15,CCn1c2ccccc2c2cc(NC(=O)COc3ccc(C)cc3C)ccc21,inactive
16,Cc1ccc(-c2nnc3ccc(SCC(N)=O)nn23)cc1,inactive
17,CCCc1nc2sc3c(c2c(=O)n1NC(=O)CCCl)CCCC3,23.1 µM (active)
18,Cn1cc(S(=O)(=O)N2CCCCCC2)cc1C(=O)N1CCN(c2ccc(F)cc2)CC1,inactive
19,CCCOc1cccc(C(=O)Nc2cccc(NC(=O)c3ccc(C(C)(C)C)cc3)c2)c1,inactive
20,CCOC(=O)c1c(NC(=O)c2cc(-c3ccc(Cl)cc3)on2)sc2c1CCCC2,inactive
21,COc1ccc(-c2nc3c(s2)CCc2onc(-c4ccc(OC)cc4)c2-3)cc1,20.6 µM (active)
22,CCN(CC)CCNC(=O)c1ccc(NS(=O)(=O)c2ccc3c(c2)OCCO3)cc1,inactive
23,Cc1cccc2c(=O)cc(CSc3ccccc3NC(=O)C(C)C)[nH]c12,inactive
24,O=C(OC/C=C/CSc1nnc(-c2cccc3ccccc23)o1)c1ccc(F)cc1,inactive
25,O=C(NCc1ccccc1)C1CCN(S(=O)(=O)c2ccc3[nH]c(=O)ccc3c2)CC1,inactive

row,SMILES,Potency
1,O=C(NC1CCN(C(=S)Nc2ccc(Cl)cc2)CC1)C1CCCCC1,inactive
2,Cn1nc(-c2ccccc2)c(CO)c1Sc1ccccc1,inactive
3,COc1ccc2c(c1OC)C(=O)OC2Nc1nc(-c2ccccc2)cs1 (stereo not given),3.66 µM (active)
4,COc1ccc(Cl)cc1NC(=O)C1CC(=O)N(c2ccc(F)cc2)C1 (stereo not given),inactive
5,Cc1ccccc1-c1cc(C(=O)NCc2cccs2)n(CC2CC(c3cccnc3)=NO2)n1 (stereo not given),18.4 µM (active)
6,Cc1ccc(NC(=S)N(CCCN2CCCC2)Cc2cccn2Cc2ccc(Cl)cc2)cc1,20.6 µM (active)
7,CCN(CC)S(=O)(=O)c1ccc2c(c1)c(=O)c(C(=O)N1CCN(c3cccc(Cl)c3)CC1)cn2C,inactive
8,Cc1oc2c(c1C(=O)Nc1ccc(F)c(F)c1)C1=NCCN1C=N2,inactive
9,Cc1ccc2c(c1)C1CN(C)CCC1N2S(=O)(=O)c1ccc(Oc2ccc([N+](=O)[O-])cc2)cc1 (stereo not given),18.4 µM (active)
10,COc1cc(OC)c(C2C=C(C(=O)O)Nc3ncnn32)cc1OC (stereo not given),inactive
11,COc1ccc(-n2c(=O)c3c(c4cc(OC)ccc4n3C)n(Cc3cccc(C)c3)c2=O)cc1,inactive
12,Cc1ccc(C)c(OCC(=O)Nc2sc3c(c2C#N)CCCC3)c1C,inactive
13,CNC(=O)C[C@H]1C(=O)N(c2ccc(OC)cc2)C[C@@H]1Cc1ccccc1,inactive
14,CCCCCn1c(CCCNC(=O)c2ccccc2OC)nc2ccccc21,inactive
15,O=C(Nc1nnc(Cc2ccc(Cl)cc2)s1)c1cccnc1,inactive
16,COc1ccccc1-c1cc(NC(C)=O)c2ncc(-c3ccc(F)cc3)n2c1,inactive
17,Cn1nc(C(F)(F)F)c(C(=O)Nc2cccc(C(F)(F)F)c2)c1SCc1ccc(Cl)cc1,16.4 µM (active)
18,Clc1ccc2nc(-c3ccccc3)nc(C(Cl)Cl)c2c1,3.26 µM (active)
19,Cc1ccc(C(=O)N/C(=C/c2ccc(-c3cccc([N+](=O)[O-])c3)o2)C(=O)NCCCN(C)C)cc1,inactive
20,CC(=NNC(=O)c1ccc2nc[nH]c2c1)c1ccc(Br)cc1,inactive
21,CC(C)CC(COCc1ccc(Cl)cc1)N1CCN(C(=O)c2ccc(C(F)(F)F)cc2)CCC1=O (stereo not given),18.4 µM (active)
22,CC1(Cc2ccccc2C#N)C(=O)Nc2ccc(-c3ccc4[nH]ccc4c3)cc21 (stereo not given),6.51 µM (active)
23,Cc1cccc(NC(=S)N2CCC(C(=O)c3ccc(F)cc3)CC2)c1,inactive
24,COc1cc(C(=O)N(Cc2ccc(C(C)C)cc2)C2CCS(=O)(=O)C2)cc(OC)c1OC (stereo not given),inactive
25,CC1=C(C(=O)Nc2ccccc2)C(c2ccc(C)cc2)n2nc(SCc3ccccc3C)nc2N1 (stereo not given),inactive

row,SMILES,Potency
1,C/C(=N\Nc1ccc(Cl)nn1)c1ccccc1O,14.6 µM (active)
2,CN(N=O)c1ccc(C=C2c3ccccc3-c3ccccc32)cc1,inactive
3,CCOC(=O)c1cc(-c2ccc(OC)c(S(=O)(=O)Nc3ccc(OC)cc3OC)c2)on1,inactive
4,COc1cc(C2CC(=O)Oc3cc(OC)c(OC)c(OC)c32)cc(OC)c1OC (stereo not given),inactive
5,Cc1c(CN2CCC(CO)(CCOc3ccccc3)CC2)[nH]c2ccc(Cl)cc12,14.6 µM (active)
6,COc1ccc(CNC(=O)c2ccc3c(c2)nc2n3CCOC2)c(OC)c1,inactive
7,Cc1cc(N2CCN(c3cccc(C(F)(F)F)c3)CC2)n2nc(-c3ccccc3)nc2n1,inactive
8,CCOc1cc(NC(=O)Nc2ccccc2)c(OCC)cc1NC(=O)CC,inactive
9,CC(C)Cn1c(C2CC(=O)N(c3ccccc3Cl)C2)nc2ccccc21 (stereo not given),inactive
10,O=C(NCc1ccc(F)cc1)c1ccc(Cn2c(SCc3ccc(F)cc3)nc3cccnc32)cc1,inactive
11,CCN1CCN(C(c2ccc(C)cc2)c2c(O)cc(C)n(Cc3ccco3)c2=O)CC1 (stereo not given),inactive
12,CC(C)c1ccc(NC(=O)c2ccc3c(O)c(S(=O)(=O)c4ccccc4)c(=O)[nH]c3c2)cc1,inactive
13,Cn1c(C(=O)N2CCC(C(=O)N3CCN(c4ccccc4)CC3)CC2)cc2sccc21,inactive
14,CCC(C)(C)c1ccc(OCC(=O)N(C)C)c(C(C)(C)CC)c1,16.4 µM (active)
15,COc1ccccc1NC(=O)CSC1=Nc2ccccc2C2=NC(CC(=O)NCc3cccs3)C(=O)N12 (stereo not given),inactive
16,COc1ccccc1OCc1ccc(C(=O)NC(C)c2ccccc2)o1 (stereo not given),inactive
17,C=CCn1c(CC(=O)Nc2cccc(OC)c2)nnc1SCC(=O)NC1CCCCC1,inactive
18,COc1nc(N=C(N)N)nc2c(C)cccc12,inactive
19,O=[N+]([O-])c1c(NCCO)cc(Sc2nc3ccccc3s2)c2nonc12,inactive
20,OCc1cnc(SCc2ccc(F)cc2)n1Cc1ccc(F)cc1,inactive
21,N#Cc1ccc(OC2=NS(=O)(=O)c3ccccc32)cc1,inactive
22,CCN(CC)CCCC(C)Nc1ccnc2cc(Cl)ccc12 (stereo not given),10.3 µM (active)
23,Cc1ccc(Cn2c(C)c3cnn(CC(=O)NCc4ccccc4)c(=O)c3c2C)cc1,13 µM (active)
24,CN1CCN(c2ccc(NC(=O)c3ccc4c(c3)OCCO4)cc2Cl)CC1,inactive
25,CC(NC(=O)c1cc2c(=O)n3ccccc3nc2n(C(C)C)c1=N)c1ccccc1 (stereo not given),inactive
